Test results from PubChem BioAssay (EPA / NIEHS).
Inconclusive results are not listed. Activity calls are given as the source filed them. How the source made its calls, unless noted: active means hit-call score of the fitted dose curve at least 0.9, where 1 is the maximum; inactive means score below 0.9.

Assays:
[1] = CCTE_Mundy_HCI_Cortical_NOG_NeuriteCount: CCTE's Neurite Outgrowth Assay in rat cortical cells for Neurite Count, Mundy Lab (AID 2284212);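 further: cells fixed about two days after chemical exposure began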
Method in brief: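 Neurite number per cell from high-content imaging of betaIII-tubulin immunostaining, with Hoechst nuclear counterstain.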

[2] = CCTE_Mundy_HCI_Cortical_NOG_NeuriteLength: CCTE's Neurite Outgrowth Assay in rat cortical cells for Neurite Length, Mundy Lab (AID 2284213);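 on AC50: neurites imaged about 48 to 50 h after chemical exposure began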
Method in brief: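 Neurite length was read by high-content imaging of βIII-tubulin-labelled neurites in rat primary cortical cultures. Activity was fitted relative to DMSO.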

[3] = CCTE_Mundy_HCI_Cortical_Synap_Neur_Matur_NeuriteLength: CCTE's Synaptogenesis and Neurite Maturation Assay in rat cortical cells for Neurite Length, Mundy Lab (AID 2284214)
Method in brief: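 Rat cortical neurons, AraC at DIV 5; compound + media change DIV 7, end DIV 12 (288.33 h). Fix, MAP2/synaptophysin/Hoechst immunostain, automated HCI of neurite length vs DMSO.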

[4] = CCTE_Mundy_HCI_Cortical_Synap_Neur_Matur_NeuriteSpotCountPerNeuron: CCTE's Synaptogenesis and Neurite Maturation Assay in rat cortical cells for Neurite Spot Count per Neuron Count, Mundy Lab (AID 2284215)
Method in brief: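 Rat cortical primary cultures; AraC DIV 5 to arrest glia; dosing + media change DIV 7; fixed DIV 12. Anti-MAP2/anti-synaptophysin, Hoechst nuclei; HCI puncta count per neuron, positive fitting direction vs DMSO.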

[5] = CCTE_Mundy_HCI_Cortical_Synap_Neur_Matur_SynapseCount: CCTE's Synaptogenesis and Neurite Maturation Assay in rat cortical cells for Synapse Count, Mundy Lab (AID 2284218)
Method in brief: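 Primary rat cortical culture; AraC DIV 5 to arrest glia; compound + media change DIV 7; terminated DIV 12. PFA/Hoechst fix, anti-MAP2 + anti-synaptophysin immunostain; HCI synapse count/neuron; DMSO = baseline.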

[6] = CCTE_Mundy_HCI_Cortical_Synap_Neur_Matur_NeuriteCount: CCTE's Synaptogenesis and Neurite Maturation Assay in rat cortical cells for Neurite Count, Mundy Lab (AID 2284222)
Method in brief: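 In this multiplexed morphology readout, rat primary cortical neurons are fixed at DIV 12 following dosing at DIV 7 and stained for MAP2, synaptophysin and nuclei. High-content image analysis yields neurite count.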

[7] = CCTE_Mundy_HCI_Cortical_Synap_Neur_Matur_CellBodySpotCount: CCTE's Synaptogenesis and Neurite Maturation Assay in rat cortical cells for Cell Body Spot Count, Mundy Lab (AID 2284223)
Method in brief: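 Rat cortical neurons; AraC @ DIV 5; dose + media change DIV 7; fix DIV 12; anti-MAP2/anti-synaptophysin IF, Hoechst; HCI count of soma synaptophysin puncta/neuron; DMSO = negative control.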

[8] = BSK_BT_PBMCCytotoxicity: PBMC Cytotoxicity Assessment in the BioMAP Diversity Plus: BT Assay (AID 2284225); conditions: primary human B cells with PBMC;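 further: PBMC viability measured by Alamar Blue dye reduction fluorescence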
Method in brief: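 PBMC (75,000/well) pretreated with compound 1 h, then activated with SEB and TSST-1 (20 ng/mL each final), incubated 90 h; Alamar Blue added 6 h, fluorescence read at 546/580 nm. Fitted relative to DMSO.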

[9] = read-out: Secreted IgG (sIgG), gene 3500; assay: BSK_BT_sIgG: BioMAP Diversity Plus: BT Assay for Secreted IgG (sIgG) Biomarker Activity (AID 2284226); conditions: primary human B cells with PBMC
Method in brief: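 Read-out: ELISA for secreted IgG after 24 h of chemical exposure in a B cell plus PBMC co-culture. Values reflect upward-direction fitting against DMSO negative controls.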

[10] = BSK_BT_Bcell_Proliferation: Viability Assessment in the BioMAP Diversity Plus: BT Assay for B cell Proliferation (AID 2284227); conditions: primary human B cells with PBMC
Method in brief: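 Using a human primary B cell–PBMC co-culture, the assay measures total protein by sulforhodamine B absorbance as a gauge of proliferation after 72 h. Analysis followed the positive fitting direction with DMSO as baseline.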

[11] = read-out: Interleukin 6 (IL6), IL6 (gene 3569); assay: BSK_BT_xIL6: BioMAP Diversity Plus: BT Assay for Interleukin 6 (IL6) Biomarker Activity (AID 2284228); conditions: primary human B cells with PBMC
Method in brief: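 B cells and peripheral blood mononuclear cells (human primary co-culture) were dosed with chemical, and after 24 h IL-6 released into the medium was measured by Luminex xMAP. Responses were analysed as gain of signal over DMSO control.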

[12] = read-out: Interleukin 17A (IL17A), IL17A (gene 3605); assay: BSK_BT_xIL17A: BioMAP Diversity Plus: BT Assay for Interleukin 17A (IL17A) Biomarker Activity (AID 2284229); conditions: primary human B cells with PBMC
Method in brief: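 Secreted IL-17A was the measured endpoint, read by Luminex xMAP multiplex in supernatants of a human B cell/PBMC co-culture harvested 24 h after chemical dosing. Signal increase relative to DMSO defined activity.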

[13] = read-out: Tumor necrosis factor (Homo sapiens) (UniProt P01375); assay: BSK_BT_xTNFa: BioMAP Diversity Plus: BT Assay for Tumor necrosis factor alpha (TNF-alpha) Biomarker Activity (AID 2284230); conditions: primary human B cells with PBMC
Method in brief: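 Endpoint derived in the positive direction versus DMSO vehicle. Cells: B cells together with PBMC, exposed 24 h before TNF-alpha in the medium was read on the Luminex xMAP platform.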

[14] = read-out: Vascular cell adhesion molecule 1 (VCAM1), VCAM1 (gene 7412); assay: BSK_MyoF_VCAM1: BioMAP Diversity Plus: MyoF Assay for Vascular cell adhesion molecule 1 (VCAM1) Biomarker Activity (AID 2284231); conditions: primary human lung fibroblasts
Method in brief: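 ELISA read-out of VCAM-1 on human lung fibroblasts 24 h after chemical treatment, with positive-direction curve fitting relative to DMSO controls. Parallel cultures were stained with sulforhodamine B for total protein to flag overt cytotoxicity.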

[15] = CCTE_Mundy_HCI_hNP1_Pro_ResponderAvgInten: CCTE's Proliferation Assay in human neuroprogenitor cells, Mundy Lab (AID 2284224; active means hit-call score of the fitted dose curve at least 0.9, where 1 is the maximum;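 further: human neural progenitor cells hNP1 derived from WA09 embryonic stem cells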)
Method in brief: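 Proliferation was scored as BrdU labelling intensity in human neural progenitors derived from WA09 embryonic cells, measured 26.25 hours after chemical dosing. Activity was fitted relative to DMSO.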

[16] = CCTE_Mundy_HCI_hN2_NOG_NeuriteCount: CCTE's Neurite Outgrowth Assay in human hN2 cells for Neurite Count, Mundy Lab (AID 2284219; active means hit-call score of the fitted dose curve at least 0.9, where 1 is the maximum)
Method in brief: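 In this morphology assay, hNP1-derived neurons received test chemical 2 h post-plating and were fixed two days later in warm paraformaldehyde/sucrose containing Hoechst 33342. Neurites, labelled by rabbit anti-βIII-tubulin (1:800) and Alexa Fluor-488 (1:500), were counted automatically.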

[17] = CCTE_Mundy_HCI_hN2_NOG_NeuriteLength: CCTE's Neurite Outgrowth Assay in human hN2 cells for Neurite Length, Mundy Lab (AID 2284220; active means hit-call score of the fitted dose curve at least 0.9, where 1 is the maximum)
Method in brief: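 Plate hNP1-derived neurons, then add chemical 2 h later as a 1/10 dilution. Stain with anti-βIII-tubulin then Alexa Fluor-488 secondary, and image automatically to measure neurite length.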

[18] = CCTE_Mundy_HCI_hN2_NOG_NeuronCount: CCTE's Neurite Outgrowth Assay in human hN2 cells for Neuron Count, Mundy Lab (AID 2284221; active means hit-call score of the fitted dose curve at least 0.9, where 1 is the maximum)
Method in brief: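 Read-out is the number of betaIII-tubulin-positive neurons imaged by automated high-content analysis, with DMSO as negative control.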

[19] = UKN4_HCS_LUHMES_cell_viability: Viability Assessment in the University of Konstanz (UKN) Leist Lab Neurite Outgrowth Assay in human LUHMES cells (UKN4) (AID 2284232)
Method in brief: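 Fluorescence intensity from high-content imaging of Hoechst H-33342/calcein-AM-stained cells served as the viability read-out. Human LUHMES precursors were differentiated 2 days, replated and treated 24 h; curves were fitted bidirectionally against DMSO.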

[20] = TAMU_PeakParms_SingleDonor1434_Chronotropy: Texas A&M University (TAMU) 1.5-hr Human Induced Pluripotent Stem Cell (iPSC)-derived Cardiomyocytes Calcium (Ca+2) Flux Assay for Cardiotoxicity: Chronotropy (changes in peak frequency) (AID 2284217); conditions: actives raise or lower the signal
Method in brief: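 Using fluorescent Ca2+ flux, average beats per second are measured in human iPSC-derived cardiomyocytes treated 90 min (0.5% DMSO vehicle, 0.2–100 uM). Non-beating data points are removed; activity is modeled in both directions relative to DMSO controls.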

Measured: AC50

Tumor necrosis factor (Homo sapiens), sequence (P01375 whole entry, looked up): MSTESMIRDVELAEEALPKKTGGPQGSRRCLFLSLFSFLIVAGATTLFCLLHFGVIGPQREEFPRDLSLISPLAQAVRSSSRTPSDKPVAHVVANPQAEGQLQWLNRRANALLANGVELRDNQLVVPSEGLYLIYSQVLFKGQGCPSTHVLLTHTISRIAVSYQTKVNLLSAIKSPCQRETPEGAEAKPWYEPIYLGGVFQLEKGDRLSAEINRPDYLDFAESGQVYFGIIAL

CSC(=O)c1cccc2nnsc12
inactive: [1] | [2] | [3] | [4] | [5] | [6] | [7]

N#CSCSc1nc2ccccc2s1
active: [8] 3.65 µM | [9] 3.18 µM | [10] 5.47 µM | [11] 4.1 µM | [12] 4.06 µM | [13] 7.28 µM | [14] 4.37 µM

CCN(CC)C(=O)c1cccc(C)c1
inactive: [1] | [2] | [3] | [4] | [5] | [6] | [7] | [15]

S=C([S-])NCCNC(=S)[S-].[Mn+2]
inactive: [2] | [3] | [4] | [5] | [16] | [17] | [18] | [7]
active: [19] 3.31 µM

CC(=O)[C@H]1CC[C@H]2[C@@H]3CCC4=CC(=O)CC[C@]4(C)[C@H]3CC[C@]12C
inactive: [20]

COCCO
inactive: [20] | [8] | [9] | [10] | [11] | [12] | [13] | [14]

S=C(S)NCCNC(=S)S.[Mn+2].[S-]C([S-])=NCCN=C([S-])[S-].[Zn+2]
inactive: [1] | [2] | [3] | [4] | [5] | [6] | [7]

O=C(O)c1ccccc1
inactive: [1] | [2] | [3] | [4] | [20] | [5] | [16] | [17] | [18] | [6] | [7]

CC1(C)C(C=C(Cl)Cl)C1C(=O)OCc1cccc(Oc2ccccc2)c1 (stereo unspecified)
active: [1] 78.2 µM | [2] 83.7 µM | [3] 8.65 µM | [4] 8.69 µM | [5] 9.11 µM | [18] 20.2 µM
inactive: [20] | [16] | [17] | [6] | [7] | [15]

CCCN(CCC)C(=O)SCC
inactive: [2] | [3] | [4] | [5] | [6] | [7] | [15]

Cc1nn(C)c(Oc2ccccc2)c1C=NOCc1ccc(C(=O)OC(C)(C)C)cc1
active: [1] 0.0196 µM | [2] 0.0155 µM | [3] 0.00265 µM | [4] 0.00181 µM | [5] 0.0023 µM | [6] 0.00454 µM | [7] 0.00403 µM | [15] 7.65 µM

c1ccc2[nH]c(-c3cscn3)nc2c1
active: [20] 9.92 µM

C#CCOC(=O)[C@@H](C)Oc1ccc(Oc2ncc(Cl)cc2F)cc1
active: [15] 50 µM
inactive: [1] | [2] | [3] | [4] | [5] | [6] | [7]

CC(C)(c1ccc(O)cc1)c1ccc(O)cc1
active: [3] 50 µM | [4] 50 µM | [20] 50 µM | [5] 50 µM | [16] 77.3 µM | [17] 78.8 µM | [18] 50 µM
inactive: [2] | [7] | [15]

CCC(C)OC(=O)N1CCCCC1CCO (stereo unspecified)
inactive: [8] | [9] | [10] | [11] | [12] | [13] | [14]
